Compounds without any hit were thinned out: in the full panel of roughly 83,000, 20% have a hit.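 The endpoint reported here, percent growth, reads 100 for growth as untreated, 0 for no net growth and -100 for all cells dead.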 A number with no mark means an inactive call. Activity calls are given as the source filed them. Rule for the calls: active = growth percent below 10; inactive = the rest.
Legend:
Experiment in all cases: NCI-60 one-dose screen, 48 h (100 = growth as untreated, 0 = no growth, -100 = all killed)
Conditions in all cases: 10 µM unless noted
DU-145 prostate = tested on: DU-145 prostate
K-562 leukemia = tested on: K-562 leukemia
MALME-3M melanoma = tested on: MALME-3M melanoma
MDA-MB-231 breast = tested on: MDA-MB-231 breast
RXF 393 renal = tested on: RXF 393 renal
SF-268 CNS = tested on: SF-268 CNS
SF-295 CNS = tested on: SF-295 CNS
SF-539 CNS = tested on: SF-539 CNS
UACC-257 melanoma = tested on: UACC-257 melanoma
M14 melanoma = tested on: M14 melanoma

SMILES | growth (DU-145 prostate) | growth (K-562 leukemia) | growth (MALME-3M melanoma) | growth (MDA-MB-231 breast) | growth (RXF 393 renal) | growth (SF-268 CNS) | growth (SF-295 CNS) | growth (SF-539 CNS) | growth (UACC-257 melanoma) | growth (M14 melanoma)
CN1CC[C@@H](c2c(O)cc(O)c3c(=O)cc(-c4ccccc4Cl)oc23)[C@@H]1CO | 10.7% | 4.81% (active) | -46.8% (active) | 6.99% (active) | -62.8% (active) | 3.32% (active) | 3.04% (active) | -33.3% (active) | -25.8% (active) | -35.4% (active)
COc1ccc(Cl)c(Nc2nc3ccccc3nc2NS(=O)(=O)c2cccc(NC(=O)C(C)(C)N)c2)c1 | 62.4% | 63.3% | 69.5% | 68.3% | -10.2% (active) | 49.8% | 12.2% | 13.7% | 56.9% | 51.7%
Cc1ccc(-n2nc(C(C)(C)C)cc2NC(=O)NCc2cc(F)ccc2Oc2ccc3c(cnn3CCO)c2)cc1 | 42.4% | 3.71% (active) | -6.23% (active) | 14.1% | -10.3% (active) | 34.8% | 26.9% | 21.7% | -11.2% (active) | 9.06% (active)
CC/C(=C(/c1ccc(Cl)cc1)c1ccc(OCCN2CCCCC2)cc1)c1ccc(Cl)cc1 | 89.8% | 26.2% | 82.9% | 94.3% | 96.6% | 88% | 60.6% | 87.8% | 78.3% | 76.6%
CC(C)(C)c1ccc(Cn2cc(CSc3nc4ccccc4s3)nn2)cc1 | 115% | 95.6% | 94% | 86.2% | 103% | 95.3% | 91% | 101% | 97.3% | 97%
Cc1cnc(Nc2ccc(OCCN3CCCC3)cc2)nc1Nc1cccc(S(=O)(=O)NC(C)(C)C)c1 | 17.6% | 1.89% (active) | -34.1% (active) | 6.69% (active) | -86.7% (active) | -10.9% (active) | 15.5% | -83.2% (active) | -78.9% (active) | -48% (active)
CNC(=O)c1nn(C)c2c1C(C)(C)Cc1cnc(Nc3ccc(N4CCN(C)CC4)cc3)nc1-2 | 15.5% | 5.4% (active) | -8.73% (active) | 14.7% | -48.2% (active) | 7.96% (active) | 15.3% | -28.6% (active) | -14.8% (active) | 12.5%
Cc1[nH]n(C(N)=S)c(=O)c1N=Nc1ccc(S(=O)(=O)Nc2ccncn2)cc1 | 83.7% | 103% | 137% | 84.7% | 108% | 85% | 125% | 99.2% | 117% | 106%
Cc1nc2ccc(-n3ncc(C(=O)c4cc5ccccc5[nH]4)c3N)cc2[nH]1 | 60.7% | 17.4% | 64.5% | 53.9% | 15.5% | 50.5% | 53.5% | -2.11% (active) | 79.5% | 61.1%
COc1ccc(-c2ccc3c(N4CCOC[C@@H]4C)nc(N4CCOC[C@@H]4C)nc3n2)cc1CO | 11.6% | 12.8% | -8.07% (active) | 13% | -27.5% (active) | 14.9% | -35% (active) | -39.2% (active) | -24.8% (active) | 6.2% (active)
O=C(COc1cccc(/C=C2\Cc3ccc(Cl)cc3C2=O)c1)Nc1nccs1 | 108% | 89.5% | 116% | 71.7% | 107% | 108% | 119% | 79.9% | 110% | 107%
COc1cccc2cc(-c3nc(C4CCC(C(=O)O)CC4)n4ncnc(N)c34)[nH]c12 (stereo not drawn) | 19.2% | 14% | -12% (active) | 19.2% | -23.8% (active) | 16.2% | -31.2% (active) | -25.6% (active) | -22.8% (active) | 4.34% (active)
CC1(COc2ccc3c(c2)ncn3-c2ccc3cccc(N4CCC(N)CC4)c3n2)COC1 | 15.9% | 0.523% (active) | 20.8% | 4.69% (active) | -58.6% (active) | 9.66% (active) | 59.8% | -82.3% (active) | -50.3% (active) | 2.82% (active)
O=C(Cn1c(=O)ccn(CCCCCCCCOc2ccc(Br)cc2)c1=O)Nc1ccc(Oc2ccc(Cl)cc2)cc1 | 73.7% | 40.5% | 69.8% | 66.6% | 79.8% | 71.1% | 52.9% | 61.9% |  | 70.1%
COc1cc2c(c(OC)c1)C1c3ccccc3NC(=O)N1CC2 (stereo not drawn) | 13.2% | 12.5% | 28.5% | 32.2% | 9.03% (active) | 48.2% | 13.2% | -9.57% (active) | 56.4% | -18.6% (active)
CNC(=O)c1cc(COc2nnc(Nc3ccc(Cl)cc3)c3ccoc23)ccn1 | 31.9% | 69.7% | 22.4% | 18.5% | 43.1% | 14.2% | 10.4% | -65.6% (active) | 33.3% | 78.9%
COc1cc2ncnc(Oc3cccc(NC(=O)Nc4cc(C(C)(C)C(F)(F)F)on4)c3)c2cc1OC | 31.4% | 2.56% (active) | 2.64% (active) | 10.7% | 16.7% | 26.9% | 38.2% | 33% | -10.4% (active) | -2.42% (active)
O=C(Nc1nc2cccc(-c3ccc(CN4CCS(=O)(=O)CC4)cc3)n2n1)C1CC1 | 35.4% | 36.5% | 105% | 81.8% | 50.7% | 70.7% | 88.8% | 79.1% | 86.2% | 90.8%
C=CC(=O)Nc1cc(Nc2nccc(-c3cn(C)c4ccccc34)n2)c(OC)cc1N(C)CCN(C)C | 9.23% (active) | -40.1% (active) | -82.4% (active) | -68.4% (active) | -84.2% (active) | -15.6% (active) | -41.4% (active) | -90.7% (active) | -79.1% (active) | -79.4% (active)
Cc1ccc(F)c(NC(=O)Nc2ccc(-c3cccc4[nH]nc(N)c34)cc2)c1 | 27.5% | 7.81% (active) | -4.64% (active) | 9.7% (active) | -20.1% (active) | 30% | 42.8% | 3.67% (active) | 16% | 28.3%
CNC(=O)c1cc(Oc2ccc(NC(=O)Nc3ccc(Cl)c(C(F)(F)F)c3)c(F)c2)ccn1 | 14.9% | -3.75% (active) | -36.3% (active) | -57.2% (active) | -31.3% (active) | -30.6% (active) | -47.4% (active) | -71.7% (active) | -50.3% (active) | -28.1% (active)
C=CC(=O)N(C)[C@H]1C[C@H]2OC(C)(C1OC)n1c3ccccc3c3c4c(c5c6ccccc6n2c5c31)C(=O)NC4 (stereo partly drawn) | 28.7% | 4.26% (active) | -46.7% (active) | 7.42% (active) | -90.1% (active) | 6.45% (active) | -27% (active) | -49.1% (active) |  | -1.74% (active)
O=C(O)c1ccc2c(c1)nc(Nc1cccc(Cl)c1)c1ccncc12 | 33.7% | 8.63% (active) | -10.2% (active) | 3.58% (active) | -9.7% (active) | 14.8% | 6.7% (active) | -23.8% (active) | -7.85% (active) | -0.117% (active)
CO[C@H]1C[C@@H]2CC[C@@H](C)[C@@](O)(O2)C(=O)C(=O)N2CCCC[C@H]2C(=O)O[C@H]([C@H](C)C[C@@H]2CC[C@@H](OCCO)[C@H](OC)C2)CC(=O)[C@H](C)/C=C(\C)[C@@H](O)[C@H](OC)C(=O)[C@H](C)C[C@H](C)\C=C/C=C/C=C/1C | 50.8% | 42.9% | 36.6% | 63.1% | 5.21% (active) | 51.6% | 26.3% | 41.8% | 61% | 62.2%
O=C(Nc1ccc(Nc2ncnc3sc4c(c23)CCOC4)cc1)Nc1ccc(Cl)c(C(F)(F)F)c1 | 96.1% | 88.5% | 88.7% | 95.2% | 98.9% | 99.4% | 83.1% | 63.8% | 105% | 77.7%
O=C(Cn1ccc2ccccc21)Nc1ccc(-c2nc3ccccc3s2)cc1 | 101% | 103% | 108% | 108% | 113% | 96.6% | 103% | 102% | 100% | 108%

Source: PubChem BioAssay (NCI)
